The campaign covered roughly 260,000 compounds. About 1,300 (0.5%) were called active.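 How the source made its calls: active means percent inhibition above 40 after rounding to a whole number; inactive means the rest.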 Shown is part of a subset that was picked to be rich in actives.

The experiment deals with Prostaglandin E2 receptor EP2 subtype (Homo sapiens) (UniProt P43116). Briefly: blockers of PGE2-driven EP2 cAMP signalling – TR-FRET cAMP, C6 glioma cells, primary screen (AID 1422).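 Further: rat C6 glioma host cells with rolipram phosphodiesterase inhibitor present; the protocol text gives 20 µM as final concentration.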 The note with it: C6 glioma cells expressing human EP2, cAMP TR-FRET, at 25 µM, active compounds read high; cells stimulated with saturating PGE2 unless noted.
Prostaglandin E2 receptor EP2 subtype (Homo sapiens), sequence (P43116 whole entry, looked up): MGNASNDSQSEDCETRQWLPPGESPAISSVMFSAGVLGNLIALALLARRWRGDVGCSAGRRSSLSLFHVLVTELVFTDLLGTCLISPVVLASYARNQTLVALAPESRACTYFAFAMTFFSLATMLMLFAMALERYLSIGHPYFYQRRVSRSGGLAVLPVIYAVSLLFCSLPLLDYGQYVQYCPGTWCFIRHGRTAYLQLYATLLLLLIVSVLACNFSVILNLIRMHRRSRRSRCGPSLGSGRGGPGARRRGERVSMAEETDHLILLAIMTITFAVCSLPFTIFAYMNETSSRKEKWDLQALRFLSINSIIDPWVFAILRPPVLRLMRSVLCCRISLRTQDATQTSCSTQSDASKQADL
By inhibition is commonly meant the percentage by which the read-out fell short of the control. In the case of `O=C1C[C@@H]2OCC=C3CN4CC[C@]56c7ccccc7N1[C@H]5[C@H]2[C@H]3C[C@H]46` (tested in a mixture with another compound), the inhibition was 43.4% (active).

Consider `Fc1ccc2c(c1)nnn2C1CCN(Cc2nnnn2C2CCCC2)CC1`, for which the inhibition is 8.46% (inactive).

On to `COc1ccccc1CN(CCN(C)C)C(=O)Cc1nn(C)c(=O)c2ccccc12`, for which the inhibition was 8.64% (inactive).

On to `COc1cc([C@@H]2c3cc4c(cc3[C@H](OC(C)=O)[C@H]3COC(=O)[C@H]23)OCO4)cc(OC)c1OC`, for which the inhibition is 14.4% (inactive).

Take `Cc1ccc(C(C)N2CCNCC2)c(C)c1` (stereo not given): the inhibition was 5.45% (inactive).

Take `CC(=O)O[C@H]1CC[C@@]2(C)[C@@H](CC[C@H]3[C@H]2CC(=O)[C@]2(C)[C@@H]3C[C@@H](N3CC3)[C@H]2C(C)=O)C1`: the inhibition is 44% (active).

Take `CC(=O)O[C@H]1CC[C@@]2(C)C(=CCC3C2CC[C@]2(C)C(=O)CCC32)C1` (stereo not given in full): the inhibition was 13.5% [setting not given] (inactive).

Take `C=C1C2CC[C@@]3(C)[C@H](c4ccoc4)OC(=O)C[C@]13O[C@H]1CC(=O)C(C)(C)[C@H](C(OC(C)=O)C(=O)OC)[C@@]21C` (stereo not given in full): the inhibition was 14.4% (inactive).

For `COc1ccc(C2=NCC(=O)N(Cc3cccnc3)c3sc4c(c32)CCCC4)cc1`, the inhibition is 7.58% (inactive).

Turning to `CCn1cc(C(=O)c2ccco2)c2ccccc21`, the inhibition was 1.27% (inactive).

For the compound `CC[C@@](O)(C(=O)O)c1cc2n(c(=O)c1CO)Cc1cc3ccccc3nc1-2`, the inhibition was 47.7% (active).

On to `Cc1nc(-c2ccc(F)cc2)c(CC(=O)N(CCN(C)C)C2CCCCC2)s1`, for which the inhibition is 2.82% (inactive).

For the compound `C=CCc1cc(CN2C3CCC2CC(O)(c2nccn2C)C3)cc(OC)c1O` (stereo not given), the inhibition is 10.4% (inactive).

Consider `COc1cc(CN2C3CCC2CC(O)(c2ccccc2F)C3)ccc1OC(C)C` (stereo not given), for which the inhibition was 6.07% (inactive).

`c1ccc2[nH]c(C3CCNCC3)nc2c1`: the inhibition is 6.74% (inactive).

(Values after PubChem BioAssay AID1422 (Emory University Molecular Libraries Screening Center, 2008).)
